HCV inhibitor = blocks hepatitis C virus. 3.4% of 340,000 active. Huh7.5.1 HCVcc-Cre infection, luciferase reporter, 44 h. Potency, µM (doses to about 41.8 µM), inactives show at the highest dose activity change, negative = inhibition, usual class: inhibitors; also: potency is read from the fitted curve at half-maximal effect; % is scaled to controls: 0 for no effect and ±100 for the full control effect
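1,000 cells/well; 4 h culture; + compound; + HCVcc-Cre (~0.5 moi); 44 h; luciferase substrate, RT 15 min; read 15 sec.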
AMA1-RON2 inh = disrupts binding of P. falciparum AMA1 to RON2; AlphaScreen AMA1-biotinylated RON2 peptide binding; Potency, µM (top dose mostly 58.2 µM), for inactives: at the highest dose activity change, negative = inhibition, actives largely listed as inhibitors; 0.2% of 360,000 active; AID 720542;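 also: potency is read from the fitted curve at half-maximal effect; 0% = vehicle wells and -100% = peptide control; nearly all actives have a fitted effect of over 45% in size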
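AMA1 (3D7) with his tag at 25 nM final met compounds first, then biotinylated RON2 peptide at 25 nM; detection used donor plus acceptor beads, 10 µg/mL apiece, read by AlphaScreen after 30 min at room temperature.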
Pf growth 48h = P. falciparum growth inhibition at 48 hours (one generation) | P. falciparum luciferase growth in erythrocytes, 48 h | Potency, µM (highest dose often 28.7 µM), without a hit: top-dose activity change, negative = inhibition, actives largely listed as inhibitors | 5.9% of 310,000 active | AID 504832; also: potency is read from the fitted curve at half-maximal effect; % is scaled to controls: 0 for no effect and ±100 for the full control effect
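Here the parasites carry a stable luciferase gene and grow inside erythrocytes in Albumax-based RPMI medium with compound for one erythrocytic cycle. Activity is scored as loss of luminescent signal.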
Pf growth 96h = inhibits malaria parasite growth, 96 h; P. falciparum luciferase reporter growth, 96 h; AID 504834; Potency, µM (highest dose often 28.7 µM), without a hit: at the highest dose activity change, negative = inhibition, actives largely listed as inhibitors; 6.9% of 320,000 active; also: potency is read from the fitted curve at half-maximal effect; % is scaled to controls: 0 for no effect and ±100 for the full control effect
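P. falciparum expressing integrated firefly luciferase, in erythrocytes at 2% hematocrit, 0.05% parasitemia, incubated with compounds 96 h at 37 C, 5% CO2. Growth inhibition read as loss of luminescence; two-generation exposure targets delayed-death apicoplast inhibitors.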
Shiga toxin inh = inhibitors of Shiga toxin in Vero cells | Vero cells, Shiga toxin protein synthesis inhibition reporter | inhibition, % at 38.7 µM | 9.2% of 290,000 active; in the data active = inhibition mostly above about 28%, no sharp cut-off; inactive = mostly below about 43%; also: 0% is about no effect
CHX counter = counter-screen hit for Shiga toxin inhibitors, cycloheximide; 12% of 300,000 active; cell reporter, cycloheximide protein synthesis inhibition counterscreen; max response, %; in the data active = max response mostly above about 13%, no sharp cut-off; inactive = mostly below about 14%; also: read at 38.3 µM for the half of the compounds with a filed dose; 0% is about no effect
Starred values were filed as active, the others as inactive; ? = inconclusive; nt = not tested or not shown; [ ] = remark or other dose. Hits are enriched below; roughly 21% of the tested compounds scored in any of these assays. Unless noted, calls follow the shape of the dose curve; as a rule, active = well fitted curve in the direction sought with a large enough effect; inconclusive = small, poorly fitted or top-dose-only effect, or another doubt; inactive = no such curve, though single readings can be large; an effect the other way counts as inactive or inconclusive.

SMILES	HCV inhibitor	AMA1-RON2 inh	Pf growth 48h	Pf growth 96h	Shiga toxin inh	CHX counter
CNC(=S)N(CCc1c(C)[nH]c2ccc(Cl)cc12)Cc1cc(OC)c(OC)c(OC)c1	?	-15.1%	?	?	-2.4	-4.2
NC(N)=NN=C(/C=C/c1ccc([N+](=O)[O-])o1)/C=C/c1ccc([N+](=O)[O-])o1	nt	nt	2.39µM*	3.01µM*	nt	nt
CCN(CC)S(=O)(=O)c1ccc2c(c1)nc(CCC(=O)Nc1ccccc1Cc1ccccc1)n2CC	10µM*	-3.0%	11.7µM*	nt	-4.2	-3.0
CCOC(=O)c1c(NC(=O)CSc2nnc(CNc3ccc(F)cc3)o2)sc(C(C)=O)c1C	?	101.5%	-16.3%	1.65µM*	39.3	-2.5
Cn1ccnc1SCC(=O)c1ccc(F)cc1	-5.7%	-7.6%	nt	nt	nt	nt
COc1ccc2c(=O)c(C(=O)NCc3ccccc3)c[nH]c2c1	-26.1%	0.0%	?	?	14.6	7.1
O=C(CN(c1ccccc1F)S(=O)(=O)c1ccccc1)Nc1ccc2c(c1)OCCO2	?	-13.1%	14.3%	4.15µM*	120.2*	47.6*
O=Cc1cc(OCc2ccccc2)ccc1[B-](F)(F)F	?	7.4%	nt	nt	nt	nt
CC(C)COc1ccc(C(=O)Nc2ccc(N3CCOCC3)cc2N2CCOCC2)cc1	-51.3%	-11.9%	?	?	-15.8	-2.1
CC1NC(=O)NC1CCCCCC(=O)Nc1ccc(F)c(Cl)c1 (stereo not drawn)	11.6%	?	?	?	-11.4	2.4
N/C(=N\OC(=O)Nc1ccccc1)c1ncc([N+](=O)[O-])s1	12.6µM*	2.7%	?	?	43.8	28.2*
Cc1ccc(S(=O)(=O)NC(=O)c2cc(C)n(-c3ccc(N(C)C)cc3)c2C)cc1	6.6%	-12.4%	?	3.7µM*	50.5*	19.4*
COc1ccc(C(=O)NC(=S)NNC(=O)c2cnccn2)cc1	?	3.5%	2.62µM*	?	6.4	12.8
COc1ccccc1NC(=O)COc1ccc(Br)cc1CNC1CCCC1	?	2.1%	11.7µM*	7.2%	-9.2	-1.7
CC(C)(C)c1nnc(NC(=O)Cc2ccccc2[N+](=O)[O-])s1	10.7%	6.1%[11.6 µM]	-8.4%	59.3%	12.9	-3.4
COc1ccc(NC(=O)COc2ccccc2Cc2ccccc2)cc1S(=O)(=O)N1CCOCC1	?	6.1%	11.7µM*	5.22µM*	nt	nt
COC(=O)C(NC(=O)c1ccccc1)=C(C)C	-16.7%	6.1%	7.8%	4.15µM*	-10.4	-0.8
CCOC(=O)c1c(NC(=O)c2cccs2)sc(CC)c1-c1cccs1	nt	73.0%	nt	10.4µM*	-13.0	3.0
Cc1c(C(C)(C)C)sc(=NC(=O)c2ccccc2O)n1C	3.5%	-2.8%	85.8%	?	82.2*	37.6*
CCCCOc1ccc(C(=O)NC)cc1	3.2%	-7.6%	-11.7%	nt	19.6	21.1
COc1ccc([N+](=O)[O-])cc1/C=N/Nc1nc(N2CCCCC2)nc(N2CCCCC2)n1	20µM*	5.1%	?	11.4%	-5.0	12.3
CCCc1cc(C(=O)O)c2ccccc2n1	6.8%	-1.0%	nt	-9.2%	-9.7	6.6
CC(C)(C)c1ccc(C(=O)NC(=S)NCc2ccco2)cc1	-11.5%	54.7%	?	10.1%	70.8	24.1*
O=C(NCc1nc(-c2ccc(C(F)(F)F)cc2)no1)c1cccs1	-7.0%	5.1%	-33.6%	35.5%	17.7	8.2*
CC(CC(=O)NC(C)c1ccc2c(c1)OCCO2)c1ccccc1 (stereo not drawn)	-8.5%	-5.6%	3.8%	91.9%	5.8	4.5
SMILES	HCV inhibitor	AMA1-RON2 inh	Pf growth 48h	Pf growth 96h	Shiga toxin inh	CHX counter
COC(=O)c1ccccc1NC(=S)N1CCN(c2ccc(OC)cc2)CC1	-18.5%	?	-8.6%	0.0%	17.7	-3.3
O=[N+]([O-])c1cccc(COc2ccccc2CN2CCCC2)c1	?	1.9%	nt	nt	nt	nt
Cc1ccc(N2C(=O)CS/C2=N\C(=S)Nc2ccccc2)cc1	-19.8%	21.7%	-19.1%	4.15µM*	50.9	17.9
Cc1nn(Cc2ccc(F)cc2)c2sc(C(=O)Nc3ccccc3N3CCOCC3)cc12	?	13.5%	6.3%	17.5%	-14.6	-2.8
Cc1ccc(C(=O)CNc2ccc(C)c(Cl)c2)cc1	0.4%	-4.6%	29.3%	-3.2%	20.3	26.6*
Nc1ccn(CC(=O)NCCc2ccccn2)c(=O)n1	24.3%	8.3%	27.2%	34.3%	nt	nt
Cc1cc(NC(=O)c2ccccc2)n(-c2nc3ccccc3[nH]2)n1	?	72.6%	-23.9%	?	-3.3	16.4
O=C(COc1ccccc1Cc1ccccc1)Nc1cccc(S(=O)(=O)N2CCOCC2)c1	?	-5.4%[11.6 µM]	13.1µM*	4.15µM*	nt	nt
CCOC(=O)C1CCN(C(=O)COc2ccc(N(C)S(=O)(=O)c3cccs3)cc2)CC1	21.3%	4.5%	-1.4%	-18.3%	31.6	1.8
CC1(C)CC(=O)c2cnc(N3CCc4ccccc43)nc2C1	-18.1%	15.9%	188.6%	184.5%	88.2*	50.6*
COc1cccc(NC(=O)COc2ccccc2C(N)=O)c1	4.5%	1.2%	225.4%	270.0%	59.9*	40.1*
Cc1nc(/N=C(\N)NC(=O)N2c3ccccc3Sc3ccccc32)nc2ccccc12	?	-1.1%	?	?	23.5	-2.9
Cc1ccc(-c2cc3nc(-c4ccccc4)cc(NCCCO)n3n2)cc1	nt	19.1%	nt	nt	nt	nt
OC(CNCCCCNCC(O)C(F)(F)F)C(F)(F)F (stereo not drawn)	3.0%	38.6%	11.1%	26.5%	-13.7	-1.9
Nc1c(C(=O)NCCN2CCOCC2)c2nc3ccccc3nc2n1-c1ccccc1	?	18.2%	9.28µM*	nt	-5.9	-1.3
Cc1ccccc1-c1noc(CNC(=O)c2ccco2)n1	-7.5%	1.0%	6.8%	?	-6.0	1.8
Cc1ccc(NC(=O)c2ccc(S(=O)(=O)NCC3CCCO3)cc2)cc1 (stereo not drawn)	-0.9%	-0.1%	-18.2%	-23.5%	31.3*	9.4
COCCNC(=S)N/N=C(\C)c1ccccc1O	?	64.0%	2.94µM*	?	94.4*	30.6*
